{"source": "PubChem BioAssay AID1159580", "about": "(chemical genetic matrix, 2015)", "assay": "chemical genetic growth profiling, strain panel (AID 1159580);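 note: tested at 20 µM; growth read once vehicle control cultures reached saturation at 30 °C; 1 = growth at the plate median or of vehicle wells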", "settings": "growth OD", "note": "Out of some 5,500 compounds screened, about 2,000 (36%) were called active. Roughly 18% stayed inconclusive and do not appear here. The list shows a part of the results. A number with no mark means an inactive call. Cut-off read from the data, not from the text of the source: active = normalized growth mostly below about 0.91 (no sharp cut-off); inconclusive = no clear call, values can overlap the other calls; inactive = mostly above about 0.92.", "data": [{"smiles": "C[N+]1(C)C2CC(OC(=O)[C@@H](CO)c3ccccc3)CC1C1OC12", "note": "(stereo partly drawn)", "values": [{"measurement": "normalized growth", "setting": "S. cerevisiae deletion strains, locus YJR066W, strain TOR1, stronger effect = lower value", "value": 0.976}, {"measurement": "normalized growth", "setting": "S. cerevisiae deletion strains, locus YJR075W, strain HOC1, stronger effect = lower value", "value": 1.01}, {"measurement": "normalized growth", "setting": "S. cerevisiae deletion strains, locus YKL009W, strain mrt4, stronger effect = lower value", "value": 1}, {"measurement": "normalized growth", "setting": "S. cerevisiae deletion strains, locus YKL068W, stronger effect = lower value", "value": 1}, {"measurement": "normalized growth", "setting": "S. cerevisiae deletion strains, locus YKL085W, strain MDH1 (second series), stronger effect = lower value", "value": 1.01}, {"measurement": "normalized growth", "setting": "S. cerevisiae deletion strains, locus YKL085W, strain MDH1, stronger effect = lower value", "value": 1.01}, {"measurement": "normalized growth", "setting": "S. cerevisiae deletion strains, locus YKL160W, strain elf1, stronger effect = lower value", "value": 0.955}, {"measurement": "normalized growth", "setting": "S. cerevisiae deletion strains, locus YKL190W, strain CNB1, stronger effect = lower value", "value": 1.03}, {"measurement": "normalized growth", "setting": "S. cerevisiae deletion strains, locus YKR001C, strain vps1, stronger effect = lower value", "value": 1.02}, {"measurement": "normalized growth", "setting": "S. cerevisiae deletion strains, locus YKR026C, strain gcn3, stronger effect = lower value", "value": 0.984}, {"measurement": "normalized growth", "setting": "S. cerevisiae deletion strains, locus YKR091W, strain srl3, stronger effect = lower value", "value": 0.968}, {"measurement": "normalized growth", "setting": "S. cerevisiae deletion strains, locus YLL001W, strain dnm1, stronger effect = lower value", "value": 0.933}, {"measurement": "normalized growth", "setting": "S. cerevisiae deletion strains, locus YLL026W, stronger effect = lower value", "value": 0.985}, {"measurement": "normalized growth", "setting": "S. cerevisiae deletion strains, locus YLL041C, strain sdh2, stronger effect = lower value", "value": 0.984}, {"measurement": "normalized growth", "setting": "S. cerevisiae deletion strains, locus YLR027C, strain aat2, stronger effect = lower value", "value": 0.982}, {"measurement": "normalized growth", "setting": "S. cerevisiae deletion strains, locus YLR039C, strain RIC1, stronger effect = lower value", "value": 1.02}, {"measurement": "normalized growth", "setting": "S. cerevisiae deletion strains, locus YLR058C, strain SHM2, stronger effect = lower value", "value": 1.02}, {"measurement": "normalized growth", "setting": "S. cerevisiae deletion strains, locus YLR102C, strain apc9, stronger effect = lower value", "value": 1.02}, {"measurement": "normalized growth", "setting": "S. cerevisiae deletion strains, locus YLR113W, strain HOG1, stronger effect = lower value", "value": 1}, {"measurement": "normalized growth", "setting": "S. cerevisiae deletion strains, locus YLR221C, strain rsa3, stronger effect = lower value", "value": 0.91}, {"measurement": "normalized growth", "setting": "S. cerevisiae deletion strains, locus YLR258W, strain gsy2, stronger effect = lower value", "value": 0.969}, {"measurement": "normalized growth", "setting": "S. cerevisiae deletion strains, locus YLR262C, strain YPT6 (second series), stronger effect = lower value", "value": 0.973}, {"measurement": "normalized growth", "setting": "S. cerevisiae deletion strains, locus YLR262C, strain YPT6, stronger effect = lower value", "value": 1.06}, {"measurement": "normalized growth", "setting": "S. cerevisiae deletion strains, locus YLR268W, strain sec22, stronger effect = lower value", "value": 1.03}, {"measurement": "normalized growth", "setting": "S. cerevisiae deletion strains, locus YLR320W, strain mms22, stronger effect = lower value", "value": 0.94}, {"measurement": "normalized growth", "setting": "S. cerevisiae deletion strains, locus YLR330W, strain CHS5, stronger effect = lower value", "value": 1.02}, {"measurement": "normalized growth", "setting": "S. cerevisiae deletion strains, locus YLR342W, strain FKS1 (second series), stronger effect = lower value", "value": 1.03}, {"measurement": "normalized growth", "setting": "S. cerevisiae deletion strains, locus YLR342W, strain FKS1, stronger effect = lower value", "value": 0.962}, {"measurement": "normalized growth", "setting": "S. cerevisiae deletion strains, locus YLR357W, strain rsc2, stronger effect = lower value", "value": 0.979}, {"measurement": "normalized growth", "setting": "S. cerevisiae deletion strains, locus YLR370C, strain arc18, stronger effect = lower value", "value": 0.948}, {"measurement": "normalized growth", "setting": "S. cerevisiae deletion strains, locus YLR371W, strain rom2, stronger effect = lower value", "value": 1}, {"measurement": "normalized growth", "setting": "S. cerevisiae deletion strains, locus YLR384C, strain iki3, stronger effect = lower value", "value": 0.97}, {"measurement": "normalized growth", "setting": "S. cerevisiae deletion strains, locus YLR418C, strain cdc73, stronger effect = lower value", "value": 1.05}, {"measurement": "normalized growth", "setting": "S. cerevisiae deletion strains, locus YML016C, strain PPZ1, stronger effect = lower value", "value": 1.01}, {"measurement": "normalized growth", "setting": "S. cerevisiae deletion strains, locus YML032C, strain rad52, stronger effect = lower value", "value": 1.01}, {"measurement": "normalized growth", "setting": "S. cerevisiae deletion strains, locus YML120C, strain ndi1, stronger effect = lower value", "value": "0.903 (active)"}, {"measurement": "normalized growth", "setting": "S. cerevisiae deletion strains, locus YML124C, strain tub3, stronger effect = lower value", "value": 1.03}, {"measurement": "normalized growth", "setting": "S. cerevisiae deletion strains, locus YMR058W, strain fet3, stronger effect = lower value", "value": 0.973}, {"measurement": "normalized growth", "setting": "S. cerevisiae deletion strains, locus YMR078C, strain ctf18, stronger effect = lower value", "value": 1.02}, {"measurement": "normalized growth", "setting": "S. cerevisiae deletion strains, locus YMR125W, strain sto1, stronger effect = lower value", "value": 0.962}, {"measurement": "normalized growth", "setting": "S. cerevisiae deletion strains, locus YMR129W, stronger effect = lower value", "value": 0.982}, {"measurement": "normalized growth", "setting": "S. cerevisiae deletion strains, locus YMR205C, strain PFK2, stronger effect = lower value", "value": 0.956}, {"measurement": "normalized growth", "setting": "S. cerevisiae deletion strains, locus YMR223W, strain ubp8, stronger effect = lower value", "value": 1.05}, {"measurement": "normalized growth", "setting": "S. cerevisiae deletion strains, locus YMR231W, strain pep5, stronger effect = lower value", "value": 0.989}, {"measurement": "normalized growth", "setting": "S. cerevisiae deletion strains, locus YMR307W, strain GAS1, stronger effect = lower value", "value": 1.05}, {"measurement": "normalized growth", "setting": "S. cerevisiae deletion strains, locus YNL067W, strain RPL9B, stronger effect = lower value", "value": 1.02}, {"measurement": "normalized growth", "setting": "S. cerevisiae deletion strains, locus YNL071W, strain lat1, stronger effect = lower value", "value": 0.978}, {"measurement": "normalized growth", "setting": "S. cerevisiae deletion strains, locus YNL183C, strain NPR1, stronger effect = lower value", "value": 0.957}, {"measurement": "normalized growth", "setting": "S. cerevisiae deletion strains, locus YNL209W, strain ssb2, stronger effect = lower value", "value": 0.959}, {"measurement": "normalized growth", "setting": "S. cerevisiae deletion strains, locus YNL233W, strain BNI4, stronger effect = lower value", "value": 1.01}, {"measurement": "normalized growth", "setting": "S. cerevisiae deletion strains, locus YNL248C, strain rpa49, stronger effect = lower value", "value": 0.971}, {"measurement": "normalized growth", "setting": "S. cerevisiae deletion strains, locus YNL250W, strain rad50, stronger effect = lower value", "value": 1.02}, {"measurement": "normalized growth", "setting": "S. cerevisiae deletion strains, locus YNL271C, strain bni1, stronger effect = lower value", "value": 1.01}, {"measurement": "normalized growth", "setting": "S. cerevisiae deletion strains, locus YNL298W, strain CLA4, stronger effect = lower value", "value": 1.02}, {"measurement": "normalized growth", "setting": "S. cerevisiae deletion strains, locus YNL307C, strain MCK1, stronger effect = lower value", "value": 1.02}, {"measurement": "normalized growth", "setting": "S. cerevisiae deletion strains, locus YNL322C, strain KRE1 (second series), stronger effect = lower value", "value": 0.936}, {"measurement": "normalized growth", "setting": "S. cerevisiae deletion strains, locus YNR049C, strain mso1, stronger effect = lower value", "value": 0.964}, {"measurement": "normalized growth", "setting": "S. cerevisiae deletion strains, locus YNR052C, strain pop2, stronger effect = lower value", "value": 1.02}, {"measurement": "normalized growth", "setting": "S. cerevisiae deletion strains, locus YOL012C, strain htz1", "value": 1.54}, {"measurement": "normalized growth", "setting": "S. cerevisiae deletion strains, locus YOL147C, strain pex11, stronger effect = lower value", "value": 1.03}, {"measurement": "normalized growth", "setting": "S. cerevisiae deletion strains, locus YOR001W, strain rrp6, stronger effect = lower value", "value": 1.04}, {"measurement": "normalized growth", "setting": "S. cerevisiae deletion strains, locus YOR061W, strain CKA2, stronger effect = lower value", "value": 1.01}, {"measurement": "normalized growth", "setting": "S. cerevisiae deletion strains, locus YOR069W, strain VPS5, stronger effect = lower value", "value": 1.01}, {"measurement": "normalized growth", "setting": "S. cerevisiae deletion strains, locus YOR070C, strain gyp1, stronger effect = lower value", "value": 0.99}, {"measurement": "normalized growth", "setting": "S. cerevisiae deletion strains, locus YOR080W, strain dia2, stronger effect = lower value", "value": 0.952}, {"measurement": "normalized growth", "setting": "S. cerevisiae deletion strains, locus YOR083W, strain WHI5, stronger effect = lower value", "value": 0.962}, {"measurement": "normalized growth", "setting": "S. cerevisiae deletion strains, locus YOR106W, strain vam3, stronger effect = lower value", "value": 0.933}, {"measurement": "normalized growth", "setting": "S. cerevisiae deletion strains, locus YOR136W, strain idh2, stronger effect = lower value", "value": 1.02}, {"measurement": "normalized growth", "setting": "S. cerevisiae deletion strains, locus YOR144C, strain elg1, stronger effect = lower value", "value": 1.01}, {"measurement": "normalized growth", "setting": "S. cerevisiae deletion strains, locus YOR184W, strain ser1, stronger effect = lower value", "value": 1.03}, {"measurement": "normalized growth", "setting": "S. cerevisiae deletion strains, locus YOR231W, strain MKK1, stronger effect = lower value", "value": 0.998}, {"measurement": "normalized growth", "setting": "S. cerevisiae deletion strains, locus YOR265W, strain rbl2, stronger effect = lower value", "value": 0.965}, {"measurement": "normalized growth", "setting": "S. cerevisiae deletion strains, locus YOR270C, strain vph1, stronger effect = lower value", "value": 0.935}, {"measurement": "normalized growth", "setting": "S. cerevisiae deletion strains, locus YOR290C, strain snf2, stronger effect = lower value", "value": "0.865 (active)"}, {"measurement": "normalized growth", "setting": "S. cerevisiae deletion strains, locus YOR316C, strain cot1, stronger effect = lower value", "value": 1.02}, {"measurement": "normalized growth", "setting": "S. cerevisiae deletion strains, locus YPL051W, strain arl3, stronger effect = lower value", "value": 0.988}, {"measurement": "normalized growth", "setting": "S. cerevisiae deletion strains, locus YPL055C, strain LGE1, stronger effect = lower value", "value": 1.05}, {"measurement": "normalized growth", "setting": "S. cerevisiae deletion strains, locus YPL078C, strain atp4, stronger effect = lower value", "value": 0.956}, {"measurement": "normalized growth", "setting": "S. cerevisiae deletion strains, locus YPL106C, strain sse1, stronger effect = lower value", "value": 0.94}, {"measurement": "normalized growth", "setting": "S. cerevisiae deletion strains, locus YPL240C, strain hsp82, stronger effect = lower value", "value": 0.978}, {"measurement": "normalized growth", "setting": "S. cerevisiae deletion strains, locus YPL241C, strain CIN2, stronger effect = lower value", "value": 1.01}, {"measurement": "normalized growth", "setting": "S. cerevisiae deletion strains, locus YPL256C, strain CLN2, stronger effect = lower value", "value": 1.05}, {"measurement": "normalized growth", "setting": "S. cerevisiae deletion strains, locus YPR119W, strain clb2, stronger effect = lower value", "value": 1.01}, {"measurement": "normalized growth", "setting": "S. cerevisiae deletion strains, locus YPR141C, strain kar3, stronger effect = lower value", "value": 1.01}, {"measurement": "normalized growth", "setting": "S. cerevisiae deletion strains, locus YPR163C, strain tif3, stronger effect = lower value", "value": 1.03}, {"measurement": "normalized growth", "setting": "S. cerevisiae deletion strains, locus YPR167C, strain met16, stronger effect = lower value", "value": 1.03}, {"measurement": "normalized growth", "setting": "S. cerevisiae deletion strains, strain wtn01, stronger effect = lower value", "value": 1.02}, {"measurement": "normalized growth", "setting": "S. cerevisiae strains, strain wild type, stronger effect = lower value", "value": 1.03}]}]}
